Measurements from the supplement of paper PMC10849652.
Targets with a hit are over-represented here; the source holds about 7,900 in all. About 0.6% of all pairs of compound and target were hits. Unmarked numbers belong to inactive results.

Key:
Assay in all cases: log2 fold change, soluble protein after heating vs DMSO (PISA); higher = thermal stabilisation; K562 cells, 10 uM, 30 min; active = over 0.2 and 3.5 SD of the protein, either way, in both replicates (recomputed)
[1] = compound: CC1=C(C=C(C=C1)NC(=O)C2=CC(=CC=C2)C(C)(C)C#N)NC3=CC4=C(C=C3)N=CN(C4=O)C
Outline: (§1)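 Soluble protein was quantified by TMTpro 16plex LC-MS/MS after channel sums were equalised. It was obtained as the supernatant after 21,000xg for 90 min from pooled aliquots of K562 cells (2×10^6 cells/mL, 10 μM compound, 30 min) heated for 3 min across 48°C-58°C and extracted in PBS with 0.5% NP-40 at 4°C. Thermal stability values are relative to control samples and come from duplicates. They are given as log2 fold changes.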

[2] = compound: CC1=C(C=C(C=C1)NC(=O)C2=CC(=CC=C2)N(C)C)NC(=O)C3=CC=C(C=C3)O
Outline: as §1

[3] = compound: CC1=CC=C(C=C1)SC2=C3C=C(SC3=CN=C2)C(=O)N
Outline: as §1

[4] = compound: CC1=NC(=CC=C1)C2=C(N=C(N2)C(C)(C)C)C3=CC4=NC=CN=C4C=C3
Outline: as §1

Nexturastat A = compound: CCCCN(Cc1ccc(C(=O)NO)cc1)C(=O)Nc1ccccc1 [Nexturastat A]
Outline: as §1

vemurafenib = compound: CCCS(=O)(=O)Nc1ccc(F)c(C(=O)c2c[nH]c3ncc(-c4ccc(Cl)cc4)cc23)c1F [vemurafenib]
Outline: as §1

[5] = compound: CCCS(=O)(=O)Nc1ccc(F)c(C(=O)c2c[nH]c3ncc(Cl)cc23)c1F
Outline: as §1

[6] = compound: CCCc1cc(C)[nH]c(=O)c1CNC(=O)c1cc(-c2ccnc(N3CCN(C)CC3)c2)cc2c1cnn2C(C)C
Outline: as §1

givinostat = compound: CCN(CC)Cc1ccc2cc(COC(=O)Nc3ccc(C(=O)NO)cc3)ccc2c1 [givinostat]
Outline: as §1

barasertib = compound: CCN(CCCOc1ccc2c(Nc3cc(CC(=O)Nc4cccc(F)c4)[nH]n3)ncnc2c1)CCOP(=O)(O)O [barasertib]
Outline: as §1

[7] = compound: CC[C@@H]1C(=O)N(C)c2cnc(Nc3ccc(C(=O)NC4CCN(C)CC4)cc3OC)nc2N1C1CCCC1
Outline: as §1

volasertib = compound: CC[C@@H]1C(=O)N(C)c2cnc(Nc3ccc(C(=O)N[C@H]4CC[C@H](N5CCN(CC6CC6)CC5)CC4)cc3OC)nc2N1C(C)C [volasertib]
Outline: as §1

[8] = compound: CC[C@H](C)N1C=C(C2=C(C=C(C=C21)C3=CN=C(C=C3)N4CCNCC4)C(=O)NCC5=C(C=C(NC5=O)C)C)C
Outline: as §1

epoxomicin = compound: CC[C@H](C)[C@@H](C(=O)N[C@@H]([C@@H](C)O)C(=O)N[C@@H](CC(C)C)C(=O)[C@]1(CO1)C)NC(=O)[C@H]([C@@H](C)CC)N(C)C(=O)C [epoxomicin]
Outline: as §1

[9] = compound: CCn1c(C(=O)N(C2CC2)C2CC2)cc2c3c(ncn3C)c(Nc3cc(C)n(C)n3)nc21
Outline: as §1

[10] = compound: CCn1cc(-c2ccnc3[nH]c(-c4cccc(CN(C)C)c4)cc23)c(-c2ccc(NC(=O)N(C)C)cc2)n1
Outline: as §1

[11] = compound: CN(C)CC(=O)Nc1ccc2[nH]c(=O)c3ccccc3c2c1
Outline: as §1

rosiglitazone = compound: CN(CCOC1=CC=C(C=C1)C[C@H]2C(=O)NC(=O)S2)C3=CC=CC=N3 (racemic) [rosiglitazone]
Outline: as §1

[12] = compound: CN1C2=C(C3=C1C(=O)N(N=C3)CC4=CC(=CC=C4)N)SC(=C2)S(=O)C
Outline: as §1

[13] = compound: CN1CCC(CNc2ccc3ncc(-c4cccc(OC(F)(F)F)c4)n3n2)CC1
Outline: as §1

UniProt Q9BUV8, sequence (Q9BUV8 whole entry, looked up): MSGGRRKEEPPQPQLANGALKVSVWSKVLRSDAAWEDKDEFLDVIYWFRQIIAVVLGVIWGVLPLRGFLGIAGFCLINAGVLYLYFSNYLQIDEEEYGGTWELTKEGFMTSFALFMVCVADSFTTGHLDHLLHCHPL
UniProt Q96ER3, sequence (Q96ER3 whole entry, looked up): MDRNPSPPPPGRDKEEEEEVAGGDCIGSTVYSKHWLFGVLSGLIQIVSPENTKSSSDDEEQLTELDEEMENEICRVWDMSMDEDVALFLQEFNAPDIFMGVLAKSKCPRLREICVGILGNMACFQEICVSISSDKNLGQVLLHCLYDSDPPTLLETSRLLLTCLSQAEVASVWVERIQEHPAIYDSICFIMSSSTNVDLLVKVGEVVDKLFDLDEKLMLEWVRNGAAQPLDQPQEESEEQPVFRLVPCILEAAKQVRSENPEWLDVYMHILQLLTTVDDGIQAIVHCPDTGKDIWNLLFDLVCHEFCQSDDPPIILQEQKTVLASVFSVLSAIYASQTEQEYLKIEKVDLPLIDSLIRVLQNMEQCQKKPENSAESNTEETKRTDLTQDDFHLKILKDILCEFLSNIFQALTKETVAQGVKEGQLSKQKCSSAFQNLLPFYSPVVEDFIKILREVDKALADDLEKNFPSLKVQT
UniProt Q9H082, sequence (Q9H082 whole entry, looked up): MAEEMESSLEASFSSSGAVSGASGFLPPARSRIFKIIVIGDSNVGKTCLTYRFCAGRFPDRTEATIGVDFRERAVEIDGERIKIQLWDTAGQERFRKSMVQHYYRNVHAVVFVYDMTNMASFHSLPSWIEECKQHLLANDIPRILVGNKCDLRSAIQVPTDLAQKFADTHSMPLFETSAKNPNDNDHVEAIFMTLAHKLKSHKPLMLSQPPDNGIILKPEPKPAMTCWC
UniProt Q5VTB9, sequence (Q5VTB9 whole entry, looked up): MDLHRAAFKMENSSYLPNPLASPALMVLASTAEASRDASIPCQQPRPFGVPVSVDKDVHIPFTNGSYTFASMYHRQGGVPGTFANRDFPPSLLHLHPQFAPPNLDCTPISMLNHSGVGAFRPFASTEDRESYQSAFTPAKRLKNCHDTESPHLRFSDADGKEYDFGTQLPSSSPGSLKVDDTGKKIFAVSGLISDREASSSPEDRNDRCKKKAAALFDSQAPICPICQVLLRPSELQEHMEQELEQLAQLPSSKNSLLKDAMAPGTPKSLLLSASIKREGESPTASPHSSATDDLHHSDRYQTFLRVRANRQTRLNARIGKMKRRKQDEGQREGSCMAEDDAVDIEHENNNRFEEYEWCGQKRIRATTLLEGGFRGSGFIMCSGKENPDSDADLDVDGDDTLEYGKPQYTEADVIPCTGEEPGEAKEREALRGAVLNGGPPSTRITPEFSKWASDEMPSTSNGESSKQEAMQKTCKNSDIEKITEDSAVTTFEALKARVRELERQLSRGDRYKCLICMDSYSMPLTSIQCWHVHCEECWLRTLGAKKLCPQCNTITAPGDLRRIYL
UniProt Q9GZR1, sequence (Q9GZR1 whole entry, looked up): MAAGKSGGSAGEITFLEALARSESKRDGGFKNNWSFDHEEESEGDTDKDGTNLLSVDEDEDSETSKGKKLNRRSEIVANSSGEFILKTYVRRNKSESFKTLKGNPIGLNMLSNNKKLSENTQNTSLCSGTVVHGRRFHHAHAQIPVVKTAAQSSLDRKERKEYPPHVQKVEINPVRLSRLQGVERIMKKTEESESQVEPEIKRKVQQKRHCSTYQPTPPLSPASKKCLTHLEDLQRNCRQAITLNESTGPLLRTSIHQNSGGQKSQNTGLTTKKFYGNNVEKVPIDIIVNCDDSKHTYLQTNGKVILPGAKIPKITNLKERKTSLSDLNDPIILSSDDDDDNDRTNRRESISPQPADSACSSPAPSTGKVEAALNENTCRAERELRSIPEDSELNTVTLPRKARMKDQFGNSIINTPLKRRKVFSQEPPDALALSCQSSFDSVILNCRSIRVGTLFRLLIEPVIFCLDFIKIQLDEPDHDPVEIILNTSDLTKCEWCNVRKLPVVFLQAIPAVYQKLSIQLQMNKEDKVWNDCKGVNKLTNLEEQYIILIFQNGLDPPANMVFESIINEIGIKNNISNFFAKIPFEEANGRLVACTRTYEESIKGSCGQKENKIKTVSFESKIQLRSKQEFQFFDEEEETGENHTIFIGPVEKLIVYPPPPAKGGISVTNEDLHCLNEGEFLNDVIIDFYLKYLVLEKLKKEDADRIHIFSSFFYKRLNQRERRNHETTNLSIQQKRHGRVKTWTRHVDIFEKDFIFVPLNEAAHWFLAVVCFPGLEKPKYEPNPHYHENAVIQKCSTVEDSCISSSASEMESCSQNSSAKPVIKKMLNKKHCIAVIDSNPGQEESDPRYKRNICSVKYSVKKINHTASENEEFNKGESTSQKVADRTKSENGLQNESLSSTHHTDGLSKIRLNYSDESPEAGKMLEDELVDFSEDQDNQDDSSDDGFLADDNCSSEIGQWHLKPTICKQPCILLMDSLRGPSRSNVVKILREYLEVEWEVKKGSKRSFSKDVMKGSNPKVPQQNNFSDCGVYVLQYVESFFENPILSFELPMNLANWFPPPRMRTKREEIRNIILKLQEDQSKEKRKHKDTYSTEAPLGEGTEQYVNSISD
UniProt Q5TA31, sequence (Q5TA31 whole entry, looked up): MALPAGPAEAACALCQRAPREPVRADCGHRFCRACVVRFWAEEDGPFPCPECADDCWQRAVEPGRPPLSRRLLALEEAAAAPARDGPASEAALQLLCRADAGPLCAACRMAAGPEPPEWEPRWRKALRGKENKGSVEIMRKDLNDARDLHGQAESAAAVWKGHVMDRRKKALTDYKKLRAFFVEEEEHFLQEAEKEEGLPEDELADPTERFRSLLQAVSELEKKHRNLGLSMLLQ
UniProt O75792, sequence (O75792 whole entry, looked up): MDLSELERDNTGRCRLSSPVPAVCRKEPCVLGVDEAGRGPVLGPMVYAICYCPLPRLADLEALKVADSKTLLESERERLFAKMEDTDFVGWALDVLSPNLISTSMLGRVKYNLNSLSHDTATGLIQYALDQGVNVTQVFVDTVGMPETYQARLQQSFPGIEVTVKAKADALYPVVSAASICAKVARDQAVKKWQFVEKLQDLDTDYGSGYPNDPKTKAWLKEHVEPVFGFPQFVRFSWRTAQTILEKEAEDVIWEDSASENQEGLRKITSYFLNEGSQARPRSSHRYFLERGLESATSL
UniProt Q92696, sequence (Q92696 whole entry, looked up): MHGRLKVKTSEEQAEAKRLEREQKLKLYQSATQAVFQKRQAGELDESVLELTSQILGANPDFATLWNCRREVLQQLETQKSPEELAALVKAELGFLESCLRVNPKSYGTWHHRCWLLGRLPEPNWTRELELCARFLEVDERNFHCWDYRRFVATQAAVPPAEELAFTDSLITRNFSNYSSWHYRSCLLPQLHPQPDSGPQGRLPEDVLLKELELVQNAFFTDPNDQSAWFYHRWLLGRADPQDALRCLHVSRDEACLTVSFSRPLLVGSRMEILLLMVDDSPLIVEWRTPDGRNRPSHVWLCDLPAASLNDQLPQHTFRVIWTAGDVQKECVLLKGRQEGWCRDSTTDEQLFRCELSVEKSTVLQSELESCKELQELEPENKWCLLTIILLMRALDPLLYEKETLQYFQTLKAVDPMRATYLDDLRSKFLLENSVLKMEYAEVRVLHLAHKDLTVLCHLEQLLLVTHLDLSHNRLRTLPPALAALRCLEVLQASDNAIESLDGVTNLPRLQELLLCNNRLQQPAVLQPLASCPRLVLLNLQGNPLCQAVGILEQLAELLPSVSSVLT
UniProt Q96I25, sequence (Q96I25 whole entry, looked up): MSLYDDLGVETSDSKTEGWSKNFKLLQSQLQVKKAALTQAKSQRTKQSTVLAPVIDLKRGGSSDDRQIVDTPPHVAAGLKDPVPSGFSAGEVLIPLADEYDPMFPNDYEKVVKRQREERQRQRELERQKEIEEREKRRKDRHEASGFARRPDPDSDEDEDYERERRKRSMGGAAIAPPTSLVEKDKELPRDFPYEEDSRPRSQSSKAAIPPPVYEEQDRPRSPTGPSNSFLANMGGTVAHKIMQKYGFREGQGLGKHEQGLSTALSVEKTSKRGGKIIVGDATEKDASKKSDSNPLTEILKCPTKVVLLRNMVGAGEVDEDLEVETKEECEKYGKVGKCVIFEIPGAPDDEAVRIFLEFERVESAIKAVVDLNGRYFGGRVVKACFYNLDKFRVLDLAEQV
UniProt P05543, sequence (P05543 whole entry, looked up): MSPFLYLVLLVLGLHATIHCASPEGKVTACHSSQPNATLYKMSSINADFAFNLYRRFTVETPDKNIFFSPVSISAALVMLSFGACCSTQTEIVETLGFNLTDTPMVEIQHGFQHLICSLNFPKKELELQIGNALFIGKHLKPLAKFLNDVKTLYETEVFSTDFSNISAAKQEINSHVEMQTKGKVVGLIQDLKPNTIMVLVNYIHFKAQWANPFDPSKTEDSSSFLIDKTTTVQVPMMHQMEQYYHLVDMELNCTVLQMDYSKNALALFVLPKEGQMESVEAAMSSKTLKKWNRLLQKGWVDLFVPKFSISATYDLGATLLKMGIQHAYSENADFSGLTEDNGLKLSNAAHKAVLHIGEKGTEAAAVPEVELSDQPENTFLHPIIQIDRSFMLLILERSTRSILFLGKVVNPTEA

Target	log2 fold change [1]	log2 fold change [2]	log2 fold change [3]	log2 fold change [4]	log2 fold change (Nexturastat A)	log2 fold change (vemurafenib)	log2 fold change [5]	log2 fold change [6]	log2 fold change (givinostat)	log2 fold change (barasertib)	log2 fold change [7]	log2 fold change (volasertib)	log2 fold change [8]	log2 fold change (epoxomicin)	log2 fold change [9]	log2 fold change [10]	log2 fold change [11]	log2 fold change (rosiglitazone)	log2 fold change [12]	log2 fold change [13]
RAB5IF isoform 5 (UniProt Q9BUV8)	0.044	0.01	-0.042	0.247	-0.143	0.047	0.012	0.244	-0.007	-0.003	-0.025	0.036	-0.129	0.017	0.011	-0.056	-0.031	0.028	0.003	0.092
RNASEH2A (UniProt O75792)	-0.023	-0.018	0.022	0.046	0.142	-0.102	-0.024	-0.063	0.046	0.039	-0.062	-0.075	0.068	0.061	-0.002	-0.061	-0.118	0.013	-0.019	-0.394 (active)
SAAL1 (UniProt Q96ER3)	0.004	-0.008	0.006	0.009	-0.078	-0.017	0.035	-0.014	-0.059	0.046	-0.167	-0.245 (active)	0.001	0.025	-0.038	0.025	-0.025	0.051	-0.012	-0.219
RPS16 (UniProt P62249)	0.028	-0.016	-0.087	-0.035	0.11	-0.073	-0.103	0.337	-0.046	-0.053	0.125	0.388	0.044	-0.118	0.026	0.124	-0.085	-0.072	0.112	0.1
RPS2 (UniProt P15880)	0.006	0.009	-0.075	-0.036	0.192	-0.116	-0.099	0.084	-0.011	-0.095	0.168	0.348	0.021	-0.191	0.045	0.119	-0.108	-0.092	0.195	0.086
RAP1GDS1 isoform 5 (UniProt P52306)	-0.04	-0.035	0.073	0.042	-0.023	-0.014	0.174	0.016	0.047	0.019	-0.018	-0.27	0.077	0	0.01	-0.008	-0.017	0.072	-0.012	-0.002
RPL38 (UniProt P63173)	0.032	0.017	-0.038	-0.045	0.075	-0.003	0.006	0.069	-0.054	-0.025	0.076	0.187	0.033	-0.062	-0.022	-0.03	-0.02	-0.012	-0.004	0.052
RNF187 (UniProt Q5TA31)	-0.074	-0.102	0.048	-0.005	0.085	-0.106	0.039	0	0.036	0.041	0.155	0.074	0.061	0.15	-0.061	0.002	0.24	0.004	-0.104	-0.073
RPS4X (UniProt P62701)	0.019	0	-0.027	-0.055	0.214	-0.106	-0.08	0.213	0.021	-0.101	0.173	0.419	0.056	-0.22	0.032	0.108	-0.089	-0.086	0.177	0.148
RABGGTA (UniProt Q92696)	0.019	0.04	-0.004	0.002	-0.084	0.003	0.005	-0.023	-0.024	0.017	0.029	-0.087	-0.013	0.021	-0.032	-0.051	-0.015	0.054	-0.111	-0.023
RNF220 (UniProt Q5VTB9)	-0.01	-0.086	0.008	0.047	0.008	-0.001	-0.001	-0.023	0.038	0.016	-0.047	-0.114	0.085	-0.021	-0.045	-0.043	-0.03	0.002	-0.045	0.003
SENP6 (UniProt Q9GZR1)	-0.048	-0.006	0.037	-0.007	0.247	-0.028	-0.01	0.077	0.057	-0.026	-0.086	-0.07	-0.044	-0.039	0.029	-0.022	-0.017	0.004	-0.014	-0.038
SERPINA7 (UniProt P05543)	-0.121	0.496	0.067	-0.021	0.086	-0.06	-0.271	-0.349	-0.043	-0.127	0.055	0.309	0.044	-0.68 (active)	0.073	0.036	-0.123	-0.014	0.255	0.279
RAB3GAP2 (UniProt Q9H2M9)	-0.001	-0.018	0.017	-0.029	0.215	0.06	0.026	0.092	0.106	0.068	-0.101	-0.358	0.044	0.022	-0.041	0.088	0.04	0.053	0.133	-0.132
RAB33B (UniProt Q9H082)	-0.028	-0.026	-0.028	-0.071	-0.004	-0.083	-0.038	-0.065	-0.012	0.031	-0.016	-0.014	-0.04	-0.009	-0.005	0.09	-0.031	0.033	-0.067	-0.006
RBM17 (UniProt Q96I25)	-0.004	-0.036	0.057	0.012	0.007	0.068	0.118	0.013	0.028	0.043	-0.08	-0.422 (active)	0.085	0.066	-0.271	-0.059	0.048	0.099	0.088	-0.037
